Screening results as filed in PubChem BioAssay.
VACV mCherry inh – inhibitors of vaccinia virus infection (mCherry reporter signal). AID 720579. Vaccinia virus mCherry reporter infection, fluorescence. Potency, µM (titrated, usually from 36.5 µM), for inactives: at the highest dose activity change, negative = inhibition, actives largely listed as inhibitors. actives 0.63% (n = 310,000); calls by dose curve; tested in A549 cells; further: potency means the concentration at half of the fitted maximal effect; nearly all actives have a fitted effect of over 35% in size
MARV entry inh – blocks Marburg virus binding to or entry into cells; Marburg virus pseudotyped entry inhibition, cell reporter; Potency, µM (highest dose often 37.8 µM), for inactives: at the highest dose activity change, negative = inhibition, most hits filed as inhibitors; actives 1.8% (n = 300,000); AID 540276; calls by dose curve; tested in HEK293 cells; further: potency means the concentration at half of the fitted maximal effect
VACV Venus inh – vaccinia inhibition (Venus reporter); Vaccinia virus Venus reporter expression, fluorescence; Potency, µM (titrated, usually from 36.5 µM), without a hit: top-dose activity change, negative = inhibition, usual class: inhibitors; actives 0.46% (n = 330,000); calls by dose curve; tested in A549 cells; further: potency means the concentration at half of the fitted maximal effect; nearly all actives have a fitted effect of over 30% in size
HCMV antiviral – human cytomegalovirus inhibition; HFF cells, HCMV-luciferase reporter, 72 h; active compounds read low; actives 4.5% (n = 410,000); activity change, negative = inhibition, % at 57.5 µM; in the data active means activity change below about -60%; inconclusive means no clear call, values can overlap the other calls; inactive means above about -39%
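Screen run at 2 compound doses on HFFs infected with reporter HCMV, MOI 1 PFU/cell. Luciferase activity from cell lysates at 72 h post infection gave inhibition relative to buffer-only and Salinomycin wells.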
HCV inh – inhibitors of hepatitis C virus infection; actives 3.4% (n = 340,000); Huh7.5.1 HCVcc-Cre infection, luciferase reporter, 44 h; Potency, µM (highest dose often 41.8 µM), for inactives: at the top dose activity change, negative = inhibition, most hits filed as inhibitors; AID 651820; active means well fitted inhibition curve with a large enough effect; inconclusive means small, poorly fitted or top-dose-only effect, or another doubt; inactive means no such curve, though single readings can be large or run the other way; further: potency means the concentration at half of the fitted maximal effect
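Cells (1,000/well) were plated 4 h before compound, then infected with HCVcc-Cre virus (~0.5 moi). After 44 h further culture, infection was read as luciferase luminescence following a 15 min substrate incubation at room temperature.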
Lassa entry inh – blocks Lassa virus binding to or entry into cells; Lassa virus pseudotype entry inhibition, cell reporter; AID 540256; actives 1.2% (n = 300,000); Potency, µM (highest dose often 37.9 µM), without a hit: top-dose activity change, negative = inhibition, usual class: inhibitors; calls by dose curve; tested in HEK293 cells; further: potency means the concentration at half of the fitted maximal effect; nearly all actives have a fitted effect of over 50% in size
An asterisk follows results filed as active; i = inactive; ? = inconclusive; . = no result shown; [ ] = remark or other dose. A selection: hits, their analogues and other compounds. The true share with any hit is near 7.8%. On the % scale 0 is the no-effect control and ±100 the full control effect.

SMILES | VACV mCherry inh | MARV entry inh | VACV Venus inh | HCMV antiviral | HCV inh | Lassa entry inh
N#CC(C#N)[C@@H](c1ccsc1)c1c(-c2ccccc2)[nH][nH]c1=O | . | 2.1% | . | . | . | .
COc1ccc(/C=N/OCC(=O)NC(c2ccccc2)c2ccccc2)cc1OC | ? | ? | ? | -65.5* | 3.98µM* | ?
COc1cccc(C(NC(C)=O)c2ccc3cccnc3c2O)c1 (stereo not given) | ? | ? | ? | -99.0* | 4.47µM* | ?
NC(=O)CSc1nc2scc(-c3ccc(Cl)cc3)c2c(=O)n1Cc1ccccc1 | -6.5% | -16.6%[46.1 µM] | -20.9% | ? | 2.0% | -13.7%[46.1 µM]
COc1ccccc1NC(=O)Nc1nc(CC(=O)Nc2ccc(F)cc2)cs1 | ? | -22.0% | -23.0% | -25.0 | ? | 9.8%
COCCCNc1nc2c(c(=O)n(C)c(=O)n2C)n1Cc1cccc(OC)c1 | . | -27.3%[46.1 µM] | -29.7% | 22.1 | ? | -24.2%
O=C(c1ccc(Cl)cc1)c1c[nH]c(C(=O)NNc2ccccc2)c1 | ? | ? | -27.1% | -18.9 | ? | 14.1µM*
COC(=O)C/C=C/[C@@H](C)[C@H](NC(=O)OCC(Cl)(Cl)Cl)c1ccc2ccccc2c1 | . | -17.9%[14.2 µM] | . | . | . | .
CCN(Cc1ccccc1)S(=O)(=O)c1cc(C(=O)Nc2cc(Cl)cc(Cl)c2)ccc1F | -25.6% | . | ? | -96.7* | . | ?
OCCCNc1ncnc2sc(-c3ccccc3)cc12 | -14.2% | ? | -24.2% | -36.4 | ? | ?
CCOC(=O)C(NC(=O)c1cccc(Cl)c1)(OCc1ccccc1)C(F)(F)F (stereo not given) | -7.6% | ? | -13.6% | -62.4* | -11.7% | ?
CC(=O)Nc1ccc(-c2cn3ccsc3n2)cc1 | -24.2% | -21.6% | -2.8% | 77.2 | 6.5% | ?
COc1coc(C(O)CN)cc1=O (stereo not given) | -19.9% | -0.5%[46.1 µM] | -0.8% | -32.5 | 5.7% | -0.4%
COc1ccc(-c2nc(NCCCN(C)C)c3ccccc3n2)cc1 | . | . | . | 129.7 | ? | .
COC(=O)c1ccc(SCC(=O)NCc2ccccc2)c([N+](=O)[O-])c1 | -3.1% | -3.6%[46.1 µM] | -4.7% | 42.1 | 14.1µM* | -23.4%[46.1 µM]
NC(=O)NC(=O)COC(=O)c1ccc2noc(-c3ccccc3)c2c1 | i | -7.6%[46.1 µM] | -3.9% | 54.5 | -11.2% | -1.7%[46.1 µM]
Cc1cc(C)cc(Nc2cc(-c3ccccc3)nc(C)n2)c1 | ? | ? | ? | -23.7 | . | 0.9%[46.1 µM]
CCOc1ccc(N2C(=O)c3[nH]nc(-c4ccc(OC)cc4)c3C2c2cccs2)cc1 (stereo not given) | ? | 7.94µM* | ? | -95.5* | . | ?
Cc1ccc2occ(CC(=O)N(Cc3ccc(Cl)cc3)Cc3ccco3)c2c1 | -8.4% | -3.8%[46.1 µM] | -12.8% | 41.1 | . | -6.4%[46.1 µM]
Cc1nc(N2CCOCC2)c2c(C(=O)NCCc3ccccc3)c(C)oc2n1 | i | . | -7.8% | ? | . | ?
Cc1ccc(C2c3[nH]c4ccccc4c3CCN2C(=O)CSc2ccccc2)cc1 (stereo not given) | -9.4% | . | -6.6% | -29.6 | . | 10µM*
COc1cc2nc(N(C)C)nc(NC3CCN(C)CC3)c2cc1OC | -27.0% | . | ? | . | . | .
O=C1c2cccc3c([N+](=O)[O-])ccc(c23)C(=O)N1c1ccccn1 | i | 10µM* | 10.0% | -103.0* | ? | ?
O=C(Nc1cccc(S(=O)(=O)NC2=NCCC2)c1)c1ccc(C(F)(F)F)cc1 | -9.2% | -14.9% | -17.6% | -60.2* | ? | -0.3%
CCN(CC)c1ccc(NC(=O)COc2ccccc2C#N)cc1S(=O)(=O)Nc1ccc(OC)cc1 | i | ? | -14.1% | 14.4 | ? | ?
CN(CC(=O)Nc1ccccc1Br)C(=O)CNC(=O)c1ccc(Oc2ccccc2)cc1 | . | . | . | -63.0* | ? | .
COC(=O)[C@@H]1[C@@H](CO)[C@@H]2Cn3c(ccc(Br)c3=O)[C@@H]2N1C(=O)Cc1cccnc1 | . | . | . | -5.1 | . | .
CC12CCC(=O)C=C1CCC1C2C(O)CC2(C)C(O)CCC12 (stereo not given) | -8.6% | -0.9%[46.1 µM] | -1.4% | -17.7 | 3.2% | -8.8%[46.1 µM]
CCOC(=O)[C@]12Cc3cc(OC)ccc3[C@H]1N(CCC(=O)OC)C(=O)c1cc(OC)ccc12 | -5.5% | . | -14.8% | -107.4* | . | .
CCN(C(=O)CN1C(=O)NC2(CCCc3ccccc32)C1=O)c1ccc(F)cc1 (stereo not given) | . | . | . | 2.6 | -6.4% | .
